Structures can show the parent of a compound that is named as a salt. ± gives the standard deviation or the standard deviation of the averaged measurements.
Legend:
Conditions in all cases: 25 µM; exposure: 24-48 hpf
[1] = test system: Danio rerio Tg(wt1b:EGFP) embryo, pronephros; assay: glomerular separation, fold change vs DMSO control; higher = glomeruli further apart (abnormal)
How it was run: (§1)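 Dechorionated Tg(wt1b:EGFP) zebrafish embryos were kept from 24 to 48 hpf at 28.5°C in HEPES-buffered E3 containing 0.003% PTU, 0.5% DMSO and 25 μM compound. The pronephroi were then imaged from the dorsal side in agarose-filled 96-well plates at 470 nm with 10 z-slices, and 16 reference points were placed by hand on maximum projections in Fiji so that a macro could calculate distances and angles. Values lying more than 2 SD from the mean of a feature were discarded. Every feature is given as a fold change against the mean of DMSO-treated embryos from the same day.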

[2] = test system: Danio rerio Tg(wt1b:EGFP) embryo, pronephros; assay: glomerular width (mean of left and right), fold change vs DMSO control; higher = wider glomerulus
How it was run: as §1

[3] = test system: Danio rerio Tg(wt1b:EGFP) embryo, pronephros; assay: fraction of imaged embryos annotated as normal kidney; higher = less nephrotoxic; extreme values may be limits of the assay
How it was run: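 Zebrafish embryos carrying Tg(wt1b:EGFP) were dechorionated and exposed to 25 μM compound (0.5% DMSO) between 24 and 48 hpf at 28.5°C. Their pronephroi were imaged by widefield fluorescence, and each embryo was classed by hand from maximum projections. The measure is the fraction of embryos per treatment falling in the normal-kidney category.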

[4] = test system: Danio rerio Tg(wt1b:EGFP) embryo, pronephros; assay: pronephric angle neck segment to proximal convoluted tubule (mean of left and right), fold change vs DMSO control; higher = larger pronephric angle
How it was run: as §1

Row | Structure (SMILES) | glomerular separation [1] | glomerular width [2] | fraction of imaged embryos annotated as normal kidney [3] | pronephric angle neck segment [4]
1 | CC(=O)O[C@H]1C[C@@H]2CC[C@@H]3[C@H](CC[C@@]4(C)[C@H]3C[C@H]([N+]3(C)CCCCC3)[C@@H]4OC(C)=O)[C@@]2(C)C[C@@H]1[N+]1(C)CCCCC1 [Pancuronium bromide] | 1.23 ± 0.41 | 0.928 ± 0.13 | 1 | 0.955 ± 0.047
2 | C[C@@]12N[C@@H](Cc3ccccc31)c1ccccc12 [(-)-MK 801 hydrogen maleate] | 1.02 ± 0.29 | 1.034 ± 0.0098 | 1 | 1.02 ± 0.069
3 | CCN(C(C)=O)c1cccc(-c2ccnc3c(C#N)cnn23)c1 [Zaleplon] | 0.976 ± 0.47 | 0.943 ± 0.034 | 0.833 | 1.03 ± 0.027
4 | c1ccc2nc(N3CCNCC3)ccc2c1 [Quipazine dimaleate salt] | 1.09 ± 0.53 | 1.01 ± 0.04 | 0.75 | 1.022 ± 0.0046
5 | CC(N)C(O)c1ccccc1 (stereo not given) [Phenylpropanolamine hydrochloride] | 0.921 ± 0.29 | 0.982 ± 0.054 | 0.917 | 1.07 ± 0.027
6 | C#C[C@]1(O)CC[C@H]2[C@@H]3CCC4=CC(=O)CCC4=C3C=C[C@@]21CC [Gestrinone] | 1.64 ± 0.91 | 1.119 ± 0.0059 | 0.417 | 1.03 ± 0.038
7 | c1ccc2c(c1)Nc1ccccc1S2 [Phenothiazine] | 1.35 ± 0.6 | 0.851 ± 0.062 | 0.75 | 1.101 ± 0.002
8 | NCC(CC(=O)O)c1ccc(Cl)cc1 (racemic) [Baclofen (R,S)] | 0.757 ± 0.3 | 0.933 ± 0.0029 | 0.833 | 0.829 ± 0.056
9 | CC(C)C[C@H]1C(=O)N2CCC[C@H]2[C@]2(O)O[C@](NC(=O)[C@@H]3C=C4c5cccc6[nH]c(Br)c(c56)C[C@H]4N(C)C3)(C(C)C)C(=O)N12 [Bromocryptine mesylate] | 1.01 ± 0.34 | 1.12 ± 0.012 | 0.833 | 0.985 ± 0.022
10 | COc1ccc(OC)c(C(O)C(C)N)c1 (stereo not given) [Methoxamine hydrochloride] | 0.886 ± 0.22 | 0.9725 ± 0.0077 | 0.75 | 0.976 ± 0.021
11 | C[N+]12CCC(CC1)C(OC(=O)C(O)(c1ccccc1)c1ccccc1)C2 (stereo not given) [Clidinium bromide] | 0.83 ± 0.32 | 0.982 ± 0.1 | 0.917 | 0.967 ± 0.022
12 | CCC(COC(=O)c1cc(OC)c(OC)c(OC)c1)(c1ccccc1)N(C)C (stereo not given) [Trimebutine] | 0.875 ± 0.36 | 0.9518 ± 0.0092 | 0.917 | 1.01 ± 0.012
13 | O=[N+]([O-])O[C@@H]1CO[C@H]2[C@@H]1OC[C@@H]2O [Isosorbide mononitrate] | 0.951 ± 0.48 | 1.04 ± 0.019 | 0.833 | 0.986 ± 0.021
14 | O[C@@H]1CCCC[C@H]1N1CCC(c2ccccc2)CC1 [L(-)-vesamicol hydrochloride] | 1.01 ± 0.55 | 0.955 ± 0.032 | 0.917 | 1.01 ± 0.075
15 | CCN(CC)C(C)C(=O)c1ccccc1 (stereo not given) [Amfepramone hydrochloride] | 0.872 ± 0.24 | 0.97173 ± 0.00026 | 0.917 | 1.01 ± 0.0072
16 | CC(O)(CS(=O)(=O)c1ccc(F)cc1)C(=O)Nc1ccc(C#N)c(C(F)(F)F)c1 (stereo not given) [Bicalutamide] | 1.14 ± 0.56 | 1.04 ± 0.023 | 0.75 | 0.971 ± 0.002
17 | NCC(O)c1ccc(O)cc1 (racemic) [(+,-)-Octopamine hydrochloride] | 0.97 ± 0.66 | 0.94 ± 0.042 | 0.909 | 0.987 ± 0.059
18 | CCCC(C)(COC(N)=O)COC(=O)NC(C)C (stereo not given) [Carisoprodol] | 0.877 ± 0.24 | 1.14 ± 0.026 | 1 | 0.938 ± 0.022
19 | CCn1cc(C(=O)O)c(=O)c2cc3c(cc21)OCO3 [Oxolinic acid] | 0.66 ± 0.37 | 1.06 ± 0.096 | 0.583 | 0.799 ± 0.024
20 | C[C@]12CC[C@@H]3c4ccc(OC(=O)N(CCCl)CCCl)cc4CC[C@H]3[C@@H]1CC[C@@H]2O [Estramustine] | 2.15 ± 0.79 | 0.792 ± 0.018 | 0.333 | 1.1 ± 0.03
21 | CN1[C@@H]2C[C@@H](OC(=O)[C@H](CO)c3ccccc3)C[C@H]1[C@@H]1O[C@@H]12 [Scopolamine hydrochloride] | 0.986 ± 0.42 | 1.09 ± 0.054 | 0.833 | 0.984 ± 0.036
22 | C=C(C)[C@@H]1[C@H]2OC(=O)[C@@H]1[C@]1(O)C[C@H]3O[C@]34C(=O)O[C@H]2[C@]14C [Picrotoxinin] | 1.19 ± 0.57 | 0.973 ± 0.011 | 0.917 | 1.01 ± 0.03
23 | C[N+]1(C)CCOC(O)(c2ccc(-c3ccc(C4(O)C[N+](C)(C)CCO4)cc3)cc2)C1 (stereo not given) [Hemicholinium bromide] | 0.878 ± 0.14 | 0.95 ± 0.00098 | 0.917 | 1 ± 0.1
24 | O=C(CCCN1CCC2(CC1)C(=O)NCN2c1ccccc1)c1ccc(F)cc1 [Spiperone] | 1.21 ± 0.45 | 0.978 ± 0.02 | 0.833 | 1.06 ± 0.078
25 | O=c1[nH]c2ccccc2n1C1CCN(CCCC(c2ccc(F)cc2)c2ccc(F)cc2)CC1 [Pimozide] | 4.46 ± 1.6 | 0.673 ± 0.02 | 0 | 0.976 ± 0.099
